Test results reported in PubChem BioAssay AID1159580 (chemical genetic matrix, 2015).
Where “and” joins values, the source holds several entries; their conditions need not be identical. Equal entries are not always repeated. Out of some 5,500 compounds screened, about 2,000 (36%) were called active. About 18% were inconclusive and are not listed. No stated cut-off is given here; in the data, active means normalized growth mostly below about 0.91 (no sharp cut-off); inconclusive means no clear call, values can overlap the other calls; inactive means mostly above about 0.92. The list shows a part of the results.

Test: chemical genetic growth profiling, strain panel (AID 1159580);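 further: tested at 20 µM; growth read once vehicle control cultures reached saturation at 30 °C; 1 = growth at the plate median or of vehicle wells; lower values mean less growth of the strain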
Details: S. cerevisiae deletion strains, growth OD

Measured: normalized growth

C#CCN(C)Cc1ccccc1
inactive: locus YAL013W, strain DEP1, hits give low values 0.994 | locus YAL021C, strain ccr4, hits give low values 1.03 | locus YAL026C, strain drs2, hits give low values 1.02 | locus YAL030W, strain snc1, hits give low values 0.999 | locus YAL040C, strain CLN3, hits give low values 0.998 | locus YBL061C, strain skt5, hits give low values 0.984 | locus YBR009C, strain hhf1, hits give low values 0.982 | locus YBR021W, strain FUR4, hits give low values 1.02 | locus YBR023C, strain chs3, hits give low values 0.997 | locus YBR171W, strain sec66, hits give low values 1.04 | locus YBR229C, strain ROT2, hits give low values 1 | locus YBR231C, strain swc5, hits give low values 1.01 | locus YBR279W, strain paf1, hits give low values 0.977 | locus YCL011C, strain gbp2, hits give low values 1 | locus YCL016C, strain dcc1, hits give low values 0.962 | locus YCL029C, strain bik1, hits give low values 1.02 | locus YCL061C, strain MRC1 (second series), hits give low values 1 | locus YCL069W, strain vba3, hits give low values 1.02 | locus YCR088W, strain abp1, hits give low values 1.04 | locus YDL005C, strain med2, hits give low values 1.02 | locus YDL035C, strain GPR1, hits give low values 0.997 | locus YDL040C, strain nat1, hits give low values 1.02 | locus YDL074C, strain BRE1, hits give low values 0.991 | locus YDL101C, strain DUN1, hits give low values 1.01 | locus YDL134C, strain PPH21, hits give low values 1 | locus YDL185W, strain tfp1, hits give low values 1.01 | locus YDL192W, strain arf1, hits give low values 1.02 | locus YDR001C, strain nth1, hits give low values 1.01 | locus YDR069C, strain doa4, hits give low values 0.955 | locus YDR101C, strain arx1, hits give low values 1.02 | locus YDR137W, strain rgp1, hits give low values 0.98 | locus YDR159W, strain sac3, hits give low values 0.933 | locus YDR162C, strain NBP2, hits give low values 1 | locus YDR195W, strain ref2 0.988 | locus YDR297W, strain sur2, hits give low values 0.998 | locus YDR318W, strain mcm21, hits give low values 1.03 | locus YDR334W, strain swr1, hits give low values 1.02 | locus YDR335W, strain msn5, hits give low values 0.996 | locus YDR363W, strain ESC2, hits give low values 0.949 | locus YDR388W, hits give low values 1.02 | locus YDR392W, strain spt3, hits give low values 0.958 | locus YDR502C, strain sam2, hits give low values 1.01 | locus YEL003W, strain gim4, hits give low values 1.04 | locus YEL037C, strain rad23, hits give low values 1.03 | locus YEL061C, strain CIN8 (second series), hits give low values 1.02 | locus YEL061C, strain CIN8, hits give low values 0.99 | locus YER002W, strain NOP16, hits give low values 1.02 | locus YER015W, strain faa2, hits give low values 1 | locus YER016W, strain bim1, hits give low values 0.979 | locus YER110C, hits give low values 1.01 | locus YER111C, strain swi4, hits give low values 1.01 | locus YER155C, strain BEM2 (second series), hits give low values 1.01 | locus YER155C, strain BEM2, hits give low values 1 | locus YER167W, strain BCK2, hits give low values 1 | locus YFR010W, strain ubp6, hits give low values 1.04 | locus YGL078C, strain dbp3, hits give low values 1.01 | locus YGL086W, strain mad1, hits give low values 0.998 | locus YGL167C, strain pmr1, hits give low values 0.987 | locus YGL173C, strain kem1, hits give low values 1.05 | locus YGL227W, strain vid30, hits give low values 1.01 | locus YGL240W, strain doc1, hits give low values 0.977 | locus YGL248W, strain PDE1, hits give low values 1 | locus YGL253W, strain hxk2, hits give low values 1.02 | locus YGR078C, strain PAC10, hits give low values 0.995 | locus YGR135W, strain pre9, hits give low values 1.02 | locus YGR252W, strain gcn5, hits give low values 0.965 | locus YHR013C, strain ard1, hits give low values 1 | locus YHR027C, strain rpn1, hits give low values 1.02 | locus YHR030C, strain SLT2, hits give low values 0.992 and 0.966 | locus YHR079C, strain IRE1 (second series), hits give low values 1.03 | locus YHR079C, strain IRE1, hits give low values 0.927 | locus YHR094C, strain hxt1, hits give low values 1.02 | locus YHR129C, strain ARP1, hits give low values 0.996 | locus YHR142W, strain chs7, hits give low values 1.06 | locus YHR200W, strain rpn10, hits give low values 1.01 | locus YIL066C, strain RNR3, hits give low values 0.992 | locus YIL073C, strain SPO22, hits give low values 1.06 | locus YIL125W, strain kgd1, hits give low values 1.01 | locus YIR030C, strain dcg1, hits give low values 1.01 | locus YJL092W, strain hpr5, hits give low values 1.02 | locus YJL095W, strain BCK1 (second series), hits give low values 1.01 | locus YJL095W, strain BCK1, hits give low values 0.99 and 0.98 | locus YJL115W, strain asf1, hits give low values 1.01 | locus YJL129C, strain trk1, hits give low values 1.03 | locus YJL134W, strain LCB3, hits give low values 1 | locus YJL154C, strain vps35, hits give low values 1.01 | locus YJL164C, strain tpk1, hits give low values 1.01 | locus YJL166W, strain qcr8, hits give low values 1.03 | locus YJL168C, strain set2, hits give low values 1.01 | locus YJL187C, strain SWE1 (second series), hits give low values 1 | locus YJL187C, strain SWE1, hits give low values 1.01 | locus YJR043C, strain POL32, hits give low values 0.997 | locus YJR066W, strain TOR1, hits give low values 0.936
